ChEMBL document CHEMBL1961873, “Compounds: GSK PKIS; Assays: Nanosyn kinase panel” (2012)

molecular target: Fibroblast growth factor receptor 1 (Homo sapiens) (UniProt P11362); settings: at 0.1 µM
Sequence (P11362 22-822 limits assumed): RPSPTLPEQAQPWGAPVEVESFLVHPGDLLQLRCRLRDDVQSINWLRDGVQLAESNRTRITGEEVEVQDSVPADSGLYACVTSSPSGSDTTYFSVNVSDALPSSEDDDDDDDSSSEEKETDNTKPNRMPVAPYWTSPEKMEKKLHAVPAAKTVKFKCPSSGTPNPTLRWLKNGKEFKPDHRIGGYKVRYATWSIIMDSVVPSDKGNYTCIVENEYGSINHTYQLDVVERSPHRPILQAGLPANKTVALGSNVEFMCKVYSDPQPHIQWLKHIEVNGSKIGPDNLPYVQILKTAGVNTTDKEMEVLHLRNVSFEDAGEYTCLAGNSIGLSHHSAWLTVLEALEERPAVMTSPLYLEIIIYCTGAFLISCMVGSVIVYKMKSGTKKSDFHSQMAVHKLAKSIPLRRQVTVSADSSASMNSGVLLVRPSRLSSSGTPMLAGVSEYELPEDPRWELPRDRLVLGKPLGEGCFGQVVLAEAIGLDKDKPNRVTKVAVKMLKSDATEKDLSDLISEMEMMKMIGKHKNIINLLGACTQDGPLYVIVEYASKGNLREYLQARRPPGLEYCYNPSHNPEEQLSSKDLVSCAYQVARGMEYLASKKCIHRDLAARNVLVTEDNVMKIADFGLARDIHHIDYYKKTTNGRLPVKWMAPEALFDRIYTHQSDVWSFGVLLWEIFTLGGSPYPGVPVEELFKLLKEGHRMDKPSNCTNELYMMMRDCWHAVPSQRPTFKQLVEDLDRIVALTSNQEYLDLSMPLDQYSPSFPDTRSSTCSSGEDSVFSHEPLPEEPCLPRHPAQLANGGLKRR

Structure (SMILES)	inhibition
COc1cccc(-n2ncc3c(N/N=C/c4ccc(C(=O)NCCN(C)C)cc4)ncnc32)c1	4.74%
O=C(O[C@H]1CN[C@H](C#Cc2cc3ncnc(Nc4ccc5c(cnn5Cc5ccccc5)c4)c3s2)C1)N1CCOCC1	-2.97%
COc1cc(N2CCN(C(C)C)CC2)ccc1Nc1nc(Nc2cccc(F)c2C(=O)O)c2cc[nH]c2n1	2.19%
COC(=O)Nc1nc2ccc(Oc3ccc(NC(=O)Nc4cc(C(F)(F)F)ccc4F)cc3)cc2s1	4.86%
CCS(=O)(=O)c1ccc(OC)c(Nc2ncc(-c3cccc(C(C)=O)c3)o2)c1	4.89%
CN(C)CCNC(=O)Nc1ccc(N(C)c2ccnc(Nc3ccc(CS(C)(=O)=O)cc3)n2)cc1	27.9%
CC1(C)CC(n2cnc(-c3ccc(F)cc3)c2-c2ccnc(N)n2)CC(C)(C)N1	6.46%
CCS(=O)(=O)c1ccc(OC)c(Nc2ncc(-c3cccc(F)c3)o2)c1	12.7%
Fc1cccc(COc2ccc(Nc3ncncc3C#Cc3ccccc3)cc2Cl)c1	2.88%
COc1ccccc1-c1cc(/C=C2\C(=O)Nc3ncc(Br)cc32)cc(Br)c1O	3.85%
OCCCNc1nccc(-c2c(-c3ccc(F)cc3)nn3cc(C(F)(F)F)ccc23)n1	6%
NS(=O)(=O)c1ccc(N/N=C2\C(=O)Nc3cccc(CCc4ccncc4)c32)cc1	5.09%
O=C1Nc2ccccc2/C1=C1\CCc2cc(O)ccc21	8.16%
COc1cccc(Nc2nccc(-c3cnn4ncccc34)n2)c1	-2.04%
CS(=O)(=O)Nc1ccc(-c2cc(-c3ccccc3)cc(C(N)=O)c2N)cc1	0.45%
O=C(Nc1n[nH]c2nnc(-c3cccnc3)cc12)C1CC1	-0.17%

Structure (SMILES)	inhibition
CN1CCC(n2cnc(-c3ccc(F)cc3)c2-c2ccnc(NCCO)n2)CC1	3.14%
COc1cc2c(cc1Nc1nc(Nc3cccc(F)c3C(N)=O)c3cc[nH]c3n1)N(C(=O)CN1CCN(C(C)C)CC1)CC2	11.4%
COc1ccc2ncn(-c3cc(O[C@H](C)c4ccccc4C(F)(F)F)c(C(N)=O)s3)c2c1	1.11%
O=C(O[C@H]1CN[C@H](C#Cc2cc3ncnc(Nc4ccc5c(ccn5Cc5cc(F)ccc5F)c4)c3s2)C1)N1CCOCC1	-0.06%
c1ccc(-c2n[nH]cc2-c2ccnc(-c3ccc(OCCn4ccnc4)cc3)c2)nc1	-3.47%
CCn1c(-c2nonc2N)nc2cncc(C(=O)NCCNC)c21	2.05%
COc1cc(N2CCN(C(C)C)CC2)ccc1Nc1nc(Nc2cccc3ncccc23)c2cc[nH]c2n1	-4.53%
Cc1cc(O)cc(C)c1/C=C/c1cncc(C(N)=O)c1	2.16%
FC(F)(F)CNc1nccc(-c2cnn3ncccc23)n1	4.83%
COc1ccc(-c2nn3ncccc3c2-c2ccnc(Nc3ccc(F)c(F)c3)n2)cc1	4.92%
COc1ccc(Nc2ncc(-c3ccccc3)o2)cc1OC	-3.4%
CS(=O)(=O)CCNCc1ccc(-c2ccc3ncnc(Nc4ccc(OCc5cccc(C(F)(F)F)c5)cc4)c3c2)o1	6.33%
CNC(=O)c1ncccc1Nc1nc(Nc2cc3c(cc2OC)CCCN3C(=O)CN(C)C)nc2[nH]ccc12	9.89%
CS(=O)(=O)Nc1ccc(-c2ccc3c(NC(=O)C4CC4)n[nH]c3c2)cc1	6.04%
CN(c1ccc(NC(=O)NCCN2CCOCC2)cc1)c1ccnc(Nc2ccc(CS(C)(=O)=O)cc2)n1	1.48%

molecular target: Fibroblast growth factor receptor 1 (Homo sapiens) (UniProt P11362); settings: at 1 µM

Structure (SMILES)	inhibition
COc1cccc(-n2ncc3c(N/N=C/c4ccc(C(=O)NCCN(C)C)cc4)ncnc32)c1	9.7%
O=C(O[C@H]1CN[C@H](C#Cc2cc3ncnc(Nc4ccc5c(cnn5Cc5ccccc5)c4)c3s2)C1)N1CCOCC1	-1.28%
COc1cc(N2CCN(C(C)C)CC2)ccc1Nc1nc(Nc2cccc(F)c2C(=O)O)c2cc[nH]c2n1	6.27%
COC(=O)Nc1nc2ccc(Oc3ccc(NC(=O)Nc4cc(C(F)(F)F)ccc4F)cc3)cc2s1	16.9%
CCS(=O)(=O)c1ccc(OC)c(Nc2ncc(-c3cccc(C(C)=O)c3)o2)c1	12.9%
CN(C)CCNC(=O)Nc1ccc(N(C)c2ccnc(Nc3ccc(CS(C)(=O)=O)cc3)n2)cc1	9.1%
CC1(C)CC(n2cnc(-c3ccc(F)cc3)c2-c2ccnc(N)n2)CC(C)(C)N1	1.68%
CCS(=O)(=O)c1ccc(OC)c(Nc2ncc(-c3cccc(F)c3)o2)c1	46.2%
Fc1cccc(COc2ccc(Nc3ncncc3C#Cc3ccccc3)cc2Cl)c1	2.38%
COc1ccccc1-c1cc(/C=C2\C(=O)Nc3ncc(Br)cc32)cc(Br)c1O	14%
OCCCNc1nccc(-c2c(-c3ccc(F)cc3)nn3cc(C(F)(F)F)ccc23)n1	6.47%
NS(=O)(=O)c1ccc(N/N=C2\C(=O)Nc3cccc(CCc4ccncc4)c32)cc1	16.7%
O=C1Nc2ccccc2/C1=C1\CCc2cc(O)ccc21	23.5%
COc1cccc(Nc2nccc(-c3cnn4ncccc34)n2)c1	4.55%
CS(=O)(=O)Nc1ccc(-c2cc(-c3ccccc3)cc(C(N)=O)c2N)cc1	3.2%
O=C(Nc1n[nH]c2nnc(-c3cccnc3)cc12)C1CC1	-1.08%

Structure (SMILES)	inhibition
CN1CCC(n2cnc(-c3ccc(F)cc3)c2-c2ccnc(NCCO)n2)CC1	-2.05%
COc1cc2c(cc1Nc1nc(Nc3cccc(F)c3C(N)=O)c3cc[nH]c3n1)N(C(=O)CN1CCN(C(C)C)CC1)CC2	2.78%
COc1ccc2ncn(-c3cc(O[C@H](C)c4ccccc4C(F)(F)F)c(C(N)=O)s3)c2c1	-0.51%
O=C(O[C@H]1CN[C@H](C#Cc2cc3ncnc(Nc4ccc5c(ccn5Cc5cc(F)ccc5F)c4)c3s2)C1)N1CCOCC1	2.23%
c1ccc(-c2n[nH]cc2-c2ccnc(-c3ccc(OCCn4ccnc4)cc3)c2)nc1	3.09%
CCn1c(-c2nonc2N)nc2cncc(C(=O)NCCNC)c21	4.72%
COc1cc(N2CCN(C(C)C)CC2)ccc1Nc1nc(Nc2cccc3ncccc23)c2cc[nH]c2n1	-4.83%
Cc1cc(O)cc(C)c1/C=C/c1cncc(C(N)=O)c1	7.91%
FC(F)(F)CNc1nccc(-c2cnn3ncccc23)n1	2.89%
COc1ccc(-c2nn3ncccc3c2-c2ccnc(Nc3ccc(F)c(F)c3)n2)cc1	0.84%
COc1ccc(Nc2ncc(-c3ccccc3)o2)cc1OC	5.44%
CS(=O)(=O)CCNCc1ccc(-c2ccc3ncnc(Nc4ccc(OCc5cccc(C(F)(F)F)c5)cc4)c3c2)o1	10.8%
CNC(=O)c1ncccc1Nc1nc(Nc2cc3c(cc2OC)CCCN3C(=O)CN(C)C)nc2[nH]ccc12	3.03%
CS(=O)(=O)Nc1ccc(-c2ccc3c(NC(=O)C4CC4)n[nH]c3c2)cc1	6.36%
CN(c1ccc(NC(=O)NCCN2CCOCC2)cc1)c1ccnc(Nc2ccc(CS(C)(=O)=O)cc2)n1	0.91%
